FMDV RLuc = FMDV antiviral activity by Renilla signal; FMDV replicon cells, Renilla luciferase signal; Potency, µM (series often up to 57.5 µM), most hits filed as inhibitors; 0.32% of 120,000 active; also: nearly all actives have a fitted effect of over 55% in size
FMDV antiviral = shows antiviral activity against foot and mouth disease virus | FMDV antiviral cell assay, firefly luciferase signal | Potency, µM (titrated, usually from 57.5 µM), hits mostly inhibitors | 0.23% of 120,000 active | AID 1745856; also: nearly all actives have a fitted effect of over 60% in size
Each line names hits and unclear results; the compound was inactive in the other large screens. The list is not random: actives were taken first. Their share in the collection is about 0.51%. Calls follow the shape of the full dose curve.

Cc1cccc(NC(=O)CC2(C(=O)O)CCCCC2)c1	none
COc1ccc(CCNC(=O)c2c(O)nc3c(C)cccn3c2=O)cc1OC	none
NCc1cccc(OC(F)F)c1	none
Cc1ccccc1NC(=O)Cn1nnc(C(=O)NCc2cccs2)c1N	none
CCCOc1ccc(C(=O)Nc2ccc(-c3cc4ccccc4oc3=O)c(C)c2)cc1	FMDV RLuc 4.5µM, FMDV antiviral 7.9µM
O=C(Nc1ccc2c(c1)OCCCO2)c1ccccc1SCc1cccs1	none
O=C(NCc1cccc(Cl)c1)c1cc2ccc3cccnc3c2[nH]1	none
COc1ccc(NC(=O)COc2ccccc2Cl)c2cccnc12	FMDV RLuc 10µM, FMDV antiviral 11µM
C=CCNc1nc2c(c(=O)n(C)c(=O)n2C)n1CC(O)COc1ccc(OC)cc1 (stereo unspecified)	FMDV RLuc 22µM, FMDV antiviral inconclusive
O=C(Nc1c(Cl)cccc1Cl)C1=C(c2ccccc2)S(=O)(=O)CCO1	FMDV RLuc 16µM, FMDV antiviral inconclusive
COC(=O)Cc1c(C)c2ccc(OCC(=O)C(C)(C)C)c(C)c2oc1=O	FMDV RLuc 28µM, FMDV antiviral inconclusive
N#C/C(=C/c1ccc2ncccc2c1)c1nc2ccccc2[nH]1	none
CCc1ccc(C(=O)Nc2ccc3oc(C)nc3c2)cc1	FMDV RLuc 10µM
COc1ccc(CNC(=O)c2nc(S(=O)(=O)Cc3ccccc3)ncc2Cl)cc1	FMDV antiviral 22µM
CC1=CC(=C(C#N)C#N)CC(C)(C)C1	none
COc1ccccc1NC(=O)CSc1nc2ccsc2c(=O)n1C	FMDV RLuc 22µM, FMDV antiviral 22µM
CCc1ccc(Nc2ccc3cc(S(=O)(=O)N4CCCC4)ccc3n2)cc1	none
O=C(Nc1cc(C(F)(F)F)ccc1Cl)C1=C(c2ccccc2)S(=O)(=O)CCO1	none
c1ccc(COc2ccc3cc[nH]c3c2)cc1	none
COc1ccc(NC(=O)Cn2nc(-c3cc(C)ccc3C)c3c(c2=O)CCCC3)cc1	none
COc1ccc(S(=O)(=O)N(C)C)cc1NC(=O)Cc1nn(C)c(=O)c2ccccc12	none
O=c1c2c(-c3ccc(Br)cc3)csc2ncn1-c1ccccc1	none
O=C1CCCN1c1cccc(-c2csc(-c3ccsc3)n2)c1	none
COc1ccc(C(=O)Nc2nc3c(s2)CCCC3)cc1Cl	FMDV RLuc inconclusive
CC(C)NC(=O)/C(C#N)=C\c1ccc(O)cc1	none
Brc1ccccc1-c1nnc(SCc2nc3ccccc3o2)o1	none
Oc1c(C(c2cccs2)N2CCCC2)sc2nc(-c3ccco3)nn12 (stereo unspecified)	none
Cc1c(C(=O)OC2CCCCCC2)[nH]c2c1C(=O)CC(c1ccccc1)C2 (stereo unspecified)	none
Cc1cccc(-c2noc(-c3ccc(N4CCOCC4)c([N+](=O)[O-])c3)n2)c1	none
CCc1ccc(OCCn2c(C3CC(=O)N(Cc4ccc(F)cc4)C3)nc3ccccc32)cc1 (stereo unspecified)	FMDV RLuc inconclusive
CC(C)NC(=O)/C(C#N)=C\c1cccc(/C=C(/C#N)C(=O)NC(C)C)c1	FMDV antiviral 28µM
Cc1cccc(C(C)C)c1NC(=O)c1cnc2ccccc2n1	none
C=CCOc1ccc(/C=C(\C)[N+](=O)[O-])cc1OC	FMDV RLuc 32µM, FMDV antiviral inconclusive
COC(=O)CCCNC(=O)CN1CCCCCC1	FMDV antiviral inconclusive
COc1ccc(NC(=O)c2ccc(NC(=O)N3CCSc4ncccc43)cc2)cc1	none
O=Cc1cc(Cl)c(O)c(Br)c1	none
CCOc1cc(/C=C/c2ncc(C(=O)O)s2)cc(Cl)c1OC	none
CC(=O)c1ccc(C)cc1OCc1ccccc1C#N	none
Cc1cc(Cl)ccc1NC(=O)Cc1c[nH]c2ccccc12	none
COc1ccc(CNC(=O)CSc2nc(C3CC3)nc3ccccc23)cc1	none
CC(C)N(Cc1ccccc1)C(=O)c1cc2ccc3cccnc3c2[nH]1	FMDV RLuc 8.9µM, FMDV antiviral 25µM
CCc1ccc(-c2nc3cc(NC(=O)c4ccc(C)c(C)c4)ccc3o2)cc1	none
CCCOc1cccc(C(=O)Nc2ccc(-c3cc4ccccc4oc3=O)c(C)c2)c1	none
COc1cc(C2CC(=O)c3c([nH]c(C(=O)OC4CCCC4)c3C)C2)cc(OC)c1OC (stereo unspecified)	FMDV RLuc 8.9µM, FMDV antiviral inconclusive
Cc1ccsc1C(=O)N1CCSCC1	none
Cc1cc(C)cc(NC(=O)C2CCCN2S(=O)(=O)c2ccc3c(c2)CCCC(=O)N3)c1 (stereo unspecified)	FMDV RLuc inconclusive
CCn1c(SCC(=O)Nc2ccccc2C(=O)OC)nc2ccsc2c1=O	none
Cc1cccc(NC(=O)CCl)c1	FMDV RLuc 32µM, FMDV antiviral inconclusive
Cc1csc2nc(-c3cccc(NC(=O)c4cccc(F)c4)c3)cn12	FMDV RLuc 13µM
Cc1ccccc1CNC(=O)CN1C(=O)CCCc2ccccc21	FMDV RLuc 32µM
Cc1nc2cc(NC(=O)c3cccc(Cl)c3)ccc2o1	none
Cc1cccc(-c2noc(-c3ccc(N4CCCC4)c([N+](=O)[O-])c3)n2)c1	FMDV antiviral 8.9µM
CC(=O)c1ccc(NC(=O)c2cccc(NC(=O)N3CCSc4ncccc43)c2)cc1	FMDV antiviral 3.2µM

Source: PubChem BioAssay (National Center for Advancing Translational Sciences (NCATS))
